In the library only some 3.7% were active in any assay of this set; here they are far more common.
miR-21 act: qHTS Assay for Modulators of miRNAs and/orActivators of miR-21; Potency, µM (titrated, usually from 38.3 µM), for inactives: at the highest dose activity change, positive = activation, most hits filed as activators; HeLa miR-21 FLuc reporter, luciferase, 48 h; 340,000 tested, under 10 active;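 further: % of control where 0% means no effect; miR-21 action dims this reporter so a rising signal means less miR-21 action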
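Luminescence from a firefly luciferase reporter carrying a miR-21 binding site downstream, stably expressed under a CMV promoter in HeLa cells that make miR-21 endogenously, reports miRNA modulation after 48 h compound exposure up to approximately 40uM final.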
Nrf2 block: Nrf2 qHTS screen for inhibitors; A549 ARE-Fluc reporter, luciferase luminescence, 18-24 h; Potency, µM (doses to about 46 µM), for the others: at the top dose activity change, negative = inhibition, hits mostly inhibitors; 360,000 compounds, 2.1% hits; further: potency means the concentration at half of the fitted maximal effect; on the % scale 0 is the no-effect control and ±100 the full control effect; nearly all actives have a fitted effect of over 60% in size
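Concentration-response testing used A549 ARE_Fluc cells at 5000 cells/well. Following an 18-24 h compound incubation, viability was read by fluorescence (Ex 405/Em 525) and luciferase output by luminescence.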
A549 tox: Nrf2 qHTS screen for inhibitors: counterscreen for cytotoxicity; A549 ARE-Fluc cells, CellTiter-Fluor viability, 18-24 h; Potency, µM (highest dose often 46 µM), for inactives: at the top dose activity change, negative = cytotoxicity, actives largely listed as inhibitors; 390,000 compounds, 0.16% hits; further: potency means the concentration at half of the fitted maximal effect; on the % scale 0 is the no-effect control and ±100 the full control effect
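Cytotoxicity counterscreen: CellTiter-Fluor fluorescence was measured in A549 ARE_Fluc cells after 18-24 h of compound exposure in a concentration series. The subsequent BugLite luminescent read reports ARE-luciferase activity.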
Nrf2 activator: qHTS of Nrf2 Activators. AREc32 ARE-luciferase reporter (MCF7-derived line), luminescence, 24 h. Potency, µM (titrated, usually from 46.1 µM), for the others: top-dose activation, hits mostly activators. 410,000 compounds, 0.31% hits; further: potency means the concentration at half of the fitted maximal effect; % of control where 0% means no effect; nearly all actives have a fitted effect of over 65% in size
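Steps: seed AREc32_Fluc cells (1000/well, 5% FBS OPTI-MEM); incubate overnight at 37 deg C; add 23 nL compound; incubate 24 hr; add Steady-Glo; hold 30 min RT; read luminescence.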
IL2 activator: qHTS of IL-2 Activators; IL-2 activation reporter assay, cell-based qHTS; stimulated with anti-CD3/CD4/CD28 beads; in transgenic mouse T cells; activation, % (series mostly up to about 46 µM); 360,000 compounds, 0.065% hits; AID 652025, 2013; in the data active means activation above about 50%; inconclusive means mostly about 30% to 49%; further: 0% is about no effect
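First, unstimulated transgenic mouse T cells were exposed to compound for 60 min. Next, anti-CD3/anti-CD4-coated beads with anti-CD28 were added. Finally, after 18 h at 37 degrees C, EGFP and DsRed were imaged.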
ClpP mod: qHTS Assay for Activators of ClpP; ATP-dependent Clp protease proteolytic subunit (Bacillus subtilis (strain 168)), P80244; purified B. subtilis ClpP, FRET peptide cleavage, 20 min; Potency, µM (top dose mostly 57.5 µM), for the others: top-dose activity change, negative = active; 340,000 compounds, 1.9% hits; AID 651965, 2013; active means well fitted falling curve with a large enough effect; inconclusive means small, poorly fitted or top-dose-only effect; inactive means no such curve, though single readings can be large or run the other way; further: potency means the concentration at half of the fitted maximal effect; the source files actives as falling curves though it sought activators and does not explain the sign; nearly all actives have a fitted effect of over 65% in size
Target sequence (P80244 whole entry, looked up): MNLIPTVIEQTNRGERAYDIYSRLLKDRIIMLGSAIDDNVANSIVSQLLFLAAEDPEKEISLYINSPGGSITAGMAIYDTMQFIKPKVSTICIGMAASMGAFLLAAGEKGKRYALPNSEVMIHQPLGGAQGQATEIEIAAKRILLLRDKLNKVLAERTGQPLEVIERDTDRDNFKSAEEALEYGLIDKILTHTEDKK
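FRET quenching reversal measured ClpP activation: 10 microg/mL B. subtilis ClpP at pH 8 with the FRET-FV decapeptide, read at 430 nm after 320 nm excitation. The 20-min minus 0-min signal was scaled between DMSO/no-enzyme wells and ADEP (5.8 microM final).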
Active calls of the source: *; u = inconclusive; x = no result shown; [ ] = another dose, or the depositor's remark. Unless noted, the call rests on the fitted dose curve; in most records, active means well fitted curve in the direction sought with a large enough effect; inconclusive means small, poorly fitted or top-dose-only effect, or another doubt; inactive means no such curve, though single readings can be large; an effect the other way counts as inactive or inconclusive.

SMILES	miR-21 act	Nrf2 block	A549 tox	Nrf2 activator	IL2 activator	ClpP mod
S=C(Nc1ccccc1)N1CCC(Cc2ccccc2)CC1	11.8%	16.4µM*	-16.5%	0.1%	-1.0	-2.1%
COC1=CC(=Cc2c(N)n3nc(CC(=O)N4CCCCC4)sc3nc2=O)C=C(OC)C1=O	2.3%	3.2%	u	-0.1%	84.9*	-1.1%
CCN(CC)S(=O)(=O)c1ccc(NC(=O)c2nn(C)c3c2CSc2ccccc2-3)cc1	0.2%	-16.2%	12.7%	0.3%	x	-3.3%
Nc1cccc(S(=O)(=O)N2CCCN(S(=O)(=O)c3ccc4c(c3)OCCO4)CC2)c1	x	-3.5%	-0.8%	x	x	x
Cc1ccc(S(=O)(=O)NCCC(=O)N2CCC(Cc3ccccc3)CC2)cc1	x	u	5.5%	3.7%	0.6	1.0%
CCOc1ccc(CN2CCc3nc(Nc4ccc5c(c4)OCCO5)ncc3C2)cc1	-8.7%	x	6.5%	5.0%	x	-0.4%
O=C(CSc1nc2ccccc2nc1Cc1ccc(Cl)cc1)N1CCCCC1	-9.2%	x	0.3%	2.8%	x	-4.9%
O=S(=O)(c1ccc(Cl)c(NC(=S)N/N=C/c2ccc(O)cc2)c1)N1CCOCC1	-0.6%	16.4µM*	-22.5%	-2.7%	-0.5	-2.1%
COc1ccc(C)cc1NC(=O)C(=O)NCCc1csc(-c2ccc(C)cc2)n1	-0.1%	x	15.2%	0.4%	x	-1.7%
COc1ccc(NC(=S)N2CCC(Cc3ccccc3)CC2)cc1	-0.3%	-27.6%	2.2%	-0.9%	-2.5	-0.1%
COc1ccc(CCC(=O)Nc2ccc(OC)c(S(=O)(=O)N3CCCCC3)c2)cc1	x	16.4µM*	u	-0.5%	0.7	-2.2%
Cc1ccn2c(-c3csc(NCc4ccccc4)n3)c(C)nc2c1	u	25.9µM*	u	5.6%	-1.0	u
COc1ccc(NC(=O)Cn2c3ccc(OC)cc3c3nc4n(c(=O)c32)CCS4)cc1	-5.4%	23.1µM*	-0.3%	-0.4%	-0.5	-24.0%
COc1cc(-c2nnc(CSc3nnc(Nc4ccc(Oc5ccccc5)cc4)s3)o2)cc(OC)c1OC	0.0%	-4.7%	-13.1%	4.3%	3.6	25.1µM*
COc1ccc(CCNC(=O)Cn2nc(C)n3c(cc4occc43)c2=O)cc1OC	2.0%	8.8%	8.6%	1.5%	x	1.0%
CCN(c1ccccc1)S(=O)(=O)c1ccc(NC(=O)c2nc(S(C)(=O)=O)ncc2Cl)cc1	u	20.6µM*	u	-2.8%	-2.2	7.6%
O=c1[nH]c(O)c(/C=C2\C=Nc3ccccc32)[nH]1	-42.7%	u	u	3.98µM*	-2.9	-2.0%
[O-][n+]1onc2c1CCc1c-2nn(-c2ccccc2Cl)[n+]1[O-]	25.7%	u	-3.0%	u	-2.9	0.8%
COc1ccc(N2CC(NC(=O)CCc3ccccc3)CC2=O)cc1OC (centres undefined)	-4.7%	x	0.2%	-0.9%	x	0.2%
CN1CCS/C1=C\C=C1/SC(=S)N(CC(=O)O)C1=O	6.7%	-14.4%	-12.4%	0.0%	64.7*	x
Cc1cc(NC(=O)COC(=O)c2ccccc2OCCOc2ccccc2)ccc1Br	x	x	x	x	x	-2.0%
CCCCOC(=O)Cc1c(O)c2ccccc2[nH]c1=O	-6.0%	-0.8%	-4.6%	-0.4%	0.1	u
Cn1c(=O)c2c(c3ccccc31)OC(=O)CC2c1cccc(Cl)c1 (centres undefined)	27.8%	x	-12.6%	-0.9%	x	11.2µM*
Cc1ccc(NC(=S)NNc2ncc(C(F)(F)F)cc2Cl)cc1	u	23.1µM*	-5.4%	-2.7%	-5.6	-2.0%
Clc1ccc(-c2nnc(CSc3nnc(-c4cccs4)n3Cc3ccccc3)o2)cc1	20.3%	20.6µM*	-11.0%	7.4%	-4.7	-3.6%
SMILES	miR-21 act	Nrf2 block	A549 tox	Nrf2 activator	IL2 activator	ClpP mod
CCc1ccc(NC(=O)c2sc3nc(C)cc(C)c3c2NC(=O)c2ccccc2)cc1	-15.9%	-5.4%	-7.2%	-2.3%	x	-4.7%
CC(C)c1cc(NCCN2CCOCC2)n2c(nc3ccccc32)c1C#N	x	-6.1%	5.3%	0.5%	-2.6	-5.1%
Cc1ccc(NC(=O)Cn2c(=O)n(-c3ccc(C)cc3)c(=O)c3c2cnn3C)cc1	4.6%	-2.3%[9.27 µM]	2.0%	-1.5%	x	-1.4%
Cn1c(SCc2ccc(F)cc2)nc2ccc(C(=O)NCc3ccc(Cl)cc3)cc21	1.0%	14.6µM*	1.6%	2.8%	x	0.9%
COc1ccc(C(=O)Nc2ccc(C)c(S(=O)(=O)N3CCCCCC3)c2)cc1	21.2%	20.6µM*	-18.8%	2.3%	-0.6	x
CC1(C(=O)NC2CCCCC2)Cc2ccccc2C(=O)N1Cc1ccccc1Cl (centres undefined)	-8.1%	-1.4%	0.0%	0.1%	x	31.6µM*
COc1ccccc1-c1nnc(-c2ccc(N3CCOCC3)cc2)o1	-83.9%	23.8%	-11.3%	3.4%	-2.3	17.8µM*
CCOC(=O)c1c(-c2ccc(OC)cc2)csc1NC(=O)CSc1ncnc2sccc12	4.4%	14.6µM*	20.3%	0.4%	1.0	-12.0%
Cc1ccnc(Nc2nc(-c3ccccc3)cs2)c1	-15.4%	u	0.8%	23.8%	-0.4	-0.3%
COc1ccc(NC(=O)CCS(=O)(=O)c2cc3c(cc2C)NC(=O)CO3)cc1Cl	u	-6.9%	0.5%	1.4%	x	-0.1%
COc1ccccc1-c1nnc(NC(=O)c2ccc(S(=O)(=O)N(C)Cc3ccccc3)cc2)o1	-5.4%	5.8µM*	-18.2%	-1.0%	-1.7	0.1%
Cc1ccc(S(=O)(=O)N2CN(Cc3ccco3)c3nc4ccccc4nc32)cc1	-16.4%	u	-16.5%	8.4%	0.2	-29.9%
C=CCn1c(SCCC(=O)O)nnc1-c1cccs1	-1.1%	x	0.8%	0.0%	-4.5	28.2µM*
CC(=O)c1cc2c(s1)c1cnn(Cc3ccccc3F)c(=O)c1n2C	x	7.5%	9.5%	x	x	x
CC(C)c1cc(NCCCN2CCOCC2)n2c(nc3ccccc32)c1C#N	-11.2%	2.0%	-6.3%	-0.2%	-0.7	28.2µM*
CCc1cccc(OCC(=O)Nc2ccc(C)c(S(=O)(=O)N3CCCCCC3)c2)c1	x	u	-6.4%	0.0%	-1.0	x
COc1cc(NC(=O)CCC(=O)Nc2ccc3nc(N4CCOCC4)cc(C)c3c2)cc(OC)c1OC	-5.3%	u	2.2%	9.7%	-3.8	25.1µM*
Cc1ccc2nc(-c3ccc(C)c(NC(=O)COc4ccc(Br)cc4)c3)oc2c1	x	x	x	x	x	-14.4%

Screening results from PubChem BioAssay.
